These results are taken from ChEMBL document CHEMBL3988442, “University of Dundee, Small-Polar-MMV Screening Library” (2021).

Among all 48,000 compounds or so, about 13,000 (27%) showed an effect of 50% or more. The list shows a part of the results.

The assay relates to Wolbachia pipientis. Description: Anti-Wolbachia Cell-Based Screen. It is filed as functional. Set-up: scale not given: in the data most compounds retested in dose-response had high values. To be noted: 5 µM.
Consider `O=C(CCc1ccc(Br)cc1F)NS(=O)(=O)c1ccc2c(c1)OCCO2`, for which the “Percent Effect” value was -3.282%.
Take `CCN(C(=O)CN1CCCC1Cc1ccccc1)c1ccccc1` (stereo not drawn): the “Percent Effect” value stood at 22.38%.
Turning to `CC(C)CN1CCC(C(=O)NCCNC(=O)c2ccoc2)CC1`, the “Percent Effect” value is recorded as 9.069%.
`CN1CCN(S(C)(=O)=O)c2ccc(F)cc21`: the “Percent Effect” value turned out to be -0.158%.
To `Cc1csc(CNC(=O)NC2CCCN(S(C)(=O)=O)C2)n1` (stereo not drawn) belongs -1.577%; to `Cc1cc(CN2CCN(C(C)c3nc(C4CC4)no3)CC2)no1` (stereo not drawn), 2.927%.
As to `Cc1ncsc1C(=O)NCC1CCC2(CCNCC2)CO1.Cl` (stereo not drawn), the “Percent Effect” value was -19.17%.
To `CN1CCCC1(CCCc1cccnc1)C(=O)NCc1nccn1C` (stereo not drawn) belongs 97.51%; to `CCc1noc(CCCC(=O)N2CCCC(c3ccn[nH]3)C2)n1` (stereo not drawn), -18.93%; to `CN(C)C1Cc2ccccc2N(S(=O)(=O)c2ccc(C#N)cc2)C1` (stereo not drawn), -15.49%.
The result for `O=C(O)C(F)(F)F.O=C(c1cscn1)N1CC[C@@H]2[C@@H]1CCN2C1CCOC1` (stereo partly drawn) reads 99.27%; that for `CCC(CC)C(O)CNC(=O)Nc1cc(C)nn1C` (stereo not drawn), 91.79%.
For the compound `CC1(c2ccccc2)CCCN(Cc2cncn2C2CCCC2)C1` (stereo not drawn), the “Percent Effect” value was -2.034%.
As to `CCc1noc(CN2CCN(Cc3cccs3)CC2)n1`, the “Percent Effect” value is on record as 91.28%.
The result for `CCc1nc(CN(C)C2CCN(CCc3cccs3)C2)no1` (stereo not drawn) reads 104.6%.
The result for `CCc1oc(C(=O)NCCNS(C)(=O)=O)cc1CN1CCCC1` reads 20.77%; that for `Cc1cc(C)c(C(=O)N2CCN(c3ncccc3C#N)CC2)c(=O)[nH]1`, -2.204%.
As for `Cc1cc(C)c2[nH]c(=O)c(CN3CCCC(O)(CO)C3)cc2c1` (stereo not drawn), the “Percent Effect” value is listed as -6.012%.
For the compound `Cc1nc2c(c(NCC(O)c3ccccc3Cl)n1)CCNCC2` (stereo not drawn), the “Percent Effect” value is -5.653%.
To `CN1CCCC1c1ccnc(-c2ccccc2)n1` (stereo not drawn) belongs 129.7%; to `CN1CC(c2ccccc2)C2(CCN(C(=O)c3cccn3C)CC2)C1=O` (stereo not drawn), -2.229%.
`CSc1cccc(CN2CCC(CCC(=O)NCCN(C)C)CC2)c1`: the “Percent Effect” value is -5.054%.
On to `Cc1nc[nH]c1CN1CCOC(c2ccc(Cl)c(Cl)c2)C1` (stereo not drawn), for which the “Percent Effect” value was determined as 1.288%.
To `COc1ccc(S(=O)(=O)Cc2cc(C)on2)cc1` belongs 3.84%; to `Cc1ccc2cc(C(=O)NCCN3CCS(=O)(=O)CC3)c(C)nc2c1`, -6.636%; to `CC1(C)[C@H](Cc2cc(CN3CCCCC3)on2)C[C@@H]1NC(=O)C1CC1`, 0.3573%.
Turning to `Cn1c(=O)c2cc(C(=O)NCc3ccncc3)ccc2n(C)c1=O`, the “Percent Effect” value came out at 119.1%.
The result for `CN(C)C(=O)N1CCOCC2(CCN(c3ccccn3)C2)C1.O=C(O)C(F)(F)F` (stereo not drawn) reads -12.67%; that for `CCn1nnc2c1C(COCC(=O)N(C)C)CN(Cc1ccco1)C2.O=C(O)C(F)(F)F` (stereo not drawn), 115%.
The result for `Cc1ccc(NS(=O)(=O)CC2=NC(=O)n3cccc3C2=O)cc1` reads 7.318%; that for `Cc1cccc(OCc2nnc(SCC3CCCN(C)C3)o2)c1` (stereo not drawn), 17.13%; that for `COc1ccc(C)cc1CN1CCCC1Cn1nc(C)nc1C` (stereo not drawn), 2.525%.
On to `CN(Cc1nc(C2CC2)no1)C(=O)C1COc2ccccc2C1` (stereo not drawn), for which the “Percent Effect” value is 29.53%.
The result for `O=C(C1SCCc2sccc21)N1CCN(CCO)CC1` (stereo not drawn) reads 1.361%; that for `CCCc1cc(C(=O)N2CCC3(CCCN(CCO)C3=O)C2)cs1` (stereo not drawn), -0.6433%.
The result for `COc1cccc(OCCCc2cncc(C(N)=O)c2)c1` reads -6.464%; that for `CCOCCCNC(=O)C1(C)CCC(=O)N1Cc1ccccc1F` (stereo not drawn), 119.7%.
The result for `CC(Cn1cccn1)NC(=O)Cc1cccs1` (stereo not drawn) reads 8.385%.
As to `CC(NC(=O)c1coc(COc2cccc(F)c2)n1)c1nnc(N)s1` (stereo not drawn), the “Percent Effect” value is -13.23%.
On to `Cc1noc(NC(=O)c2ccc(OC(F)(F)F)cc2)n1`, for which the “Percent Effect” value is 14.41%.
The result for `CO[C@H]1CCN(C(=O)Cc2ccc(F)cc2)[C@H]1Cc1ccncc1` reads 101.6%; that for `CC(C)n1cc(CN2CCCN(C(=O)C3CCOC3)CC2)cn1` (stereo not drawn), 103.2%.
In the case of `CN(C)Cc1nc(-n2cnc(C(=O)NCC3CC3)c2)n2ccccc12`, the “Percent Effect” value worked out at 123.3%.
The result for `COCC1CN(C(=O)CC2Cc3ccccc3C2)Cc2c1cnn2C` (stereo not drawn) reads -1.669%; that for `CS(=O)(=O)N1CCc2sc(C(=O)NCc3ccncc3)cc21`, 102.3%; that for `O=C(O)C1(Cc2ccc(F)cc2F)CCCN(Cc2ccncc2)C1` (stereo not drawn), 1.95%.
To `CCOc1ccc(-c2ccnc(CC)n2)cc1C(=O)O` belongs -9.54%; to `c1cc(CNCc2ccnc(N3CCCC3)c2)c2c(c1)OCO2`, -29.77%.
To `COc1cccc(-c2ncc(CN3CC[C@H](CO)[C@@H](O)C3)s2)c1` belongs 10.62%; to `Cc1ccsc1CN(c1nc(CCN)nc2ccccc12)C1CC1`, -10.53%; to `Cc1noc(C)c1C(=O)Nc1ccc2ncn(CC(C)C)c(=O)c2c1`, 120.5%.
As to `Cc1ccc(S(=O)(=O)N2CCOc3ccccc32)cc1C(=O)O`, the “Percent Effect” value stood at -0.06219%.
The result for `CC(C)NC(=O)N1CCC(c2nccn2C(C)C)CC1` reads 0.5032%.
